Experimental data: PubChem BioAssay (EPA / NIEHS)
Records with an inconclusive call do not appear. Calls of active or inactive are those of the source. How the source made its calls, unless noted: active means hit-call score of the fitted dose curve at least 0.9, where 1 is the maximum; inactive means score below 0.9.

What was measured:
[1] = IUF_NPC2c_oligodendrocyte_migration_120hr: Leibniz Research Institute for Environmental Medicine (IUF) 120-hour Neural Progenitor Cell Migration Assay for Oligodendrocyte Migration (NPC2c) (AID 2284297);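 further: O4-positive oligodendrocyte migration distance divided by radial glia migration distance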
Procedure, shortened: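 Primary hNPC spheres migrating on extracellular matrix, exposed five days to a 7-point dilution series with solvent control. Oligodendrocyte migration was scored by high-content imaging of O4 immunostaining and expressed relative to radial glia distance.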

[2] = IUF_NPC2a_radial_glia_migration_120hr: Leibniz Research Institute for Environmental Medicine (IUF) 120-hour Neural Progenitor Cell Migration Assay for Radial Glia Migration (NPC2a) (AID 2284298)
Procedure, shortened: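 In this multiplexed test, fetal hNPC spheres migrate radially on poly-D-lysine/laminin in N2 medium (37C, 5% CO2, pH 7.2-7.6) under continuous compound exposure over five days. Migration is scored at 120 h from automated Hoechst nuclear imaging.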

[3] = IUF_NPC2a_radial_glia_migration_72hr: Leibniz Research Institute for Environmental Medicine (IUF) 72-hour Neural Progenitor Cell Migration Assay for Radial Glia Migration (NPC2a) (AID 2284299)
Procedure, shortened: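 Primary hNPC spheres, fetal brain GW 16-19, on PDL/laminin; DMEM/F12 3:1 + 1% N2. Compound dosed day 0, 7 conc. + SC, half-medium refresh day 3. 72 h brightfield, migration distance core-to-front (um), 4 directions averaged.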

[4] = IUF_NPC2b_neuronal_migration_120hr: Leibniz Research Institute for Environmental Medicine (IUF) 120-hour Neural Progenitor Cell Migration Assay for Neuron Migration (NPC2b) (AID 2284300)
Procedure, shortened: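 Neurons identified by TUBB3 immunostaining and Hoechst nuclei; migration distance measured automatically on fixed wells at 120 h, normalized to glia migration. Exposure spanned five days of differentiation in N2 medium, seven test concentrations.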

[5] = IUF_NPC3_neuronal_differentiation_120hr: Leibniz Research Institute for Environmental Medicine (IUF) 120-hour Neuronal Differentiation Assay (NPC3) (AID 2284301)
Procedure, shortened: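 Human fetal (GW 16-19) neural progenitor spheres (0.3 mm) plated on poly-D-lysine/laminin in N2 differentiation medium, exposed 120 h at 37C with half-medium renewal day 3; 7 concentrations. TUBB3+ cells as % of Hoechst nuclei, CNN-identified; DMSO baseline.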

[6] = IUF_NPC4_neurite_length_120hr: Leibniz Research Institute for Environmental Medicine (IUF) 120-hour Neuronal Morphology Assay for Neurite Length (NPC4) (AID 2284302)
Procedure, shortened: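 Human fetal neural progenitor spheres (0.3 mm) plated on poly-D-lysine/laminin in N2 differentiation medium, exposed from day 0 for 120 h with half-medium refresh at day 3, 37C. Mean neurite length (um) of TUBB3-positive neurons from skeletonized immunostaining images; DMSO ≤0.1%.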

[7] = IUF_NPC4_neurite_area_120hr: Leibniz Research Institute for Environmental Medicine (IUF) 120-hour Neuronal Morphology Assay for Neurite Area (NPC4) (AID 2284305; active means hit-call score of the fitted dose curve at least 0.9, where 1 is the maximum)
Procedure, shortened: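 Human fetal neural progenitor spheres (0.3 mm) plated on poly-D-lysine/laminin in N2 differentiation medium, exposed 120 h (7 concentrations, DMSO ≤0.1%, half-medium refresh day 3). Fixed, TUBB3 immunostained; mean neurite area per neuron by Omnisphero skeletonization.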

[8] = IUF_NPC2-5_cytotoxicity_72hr: Cytotoxicity Assessment at 72 hours in the Leibniz Research Institute for Environmental Medicine (IUF) Neural Progenitor Cell Migration and Differentiation Assay for Cytotoxicity (NPC2-5) (AID 2284306; active means hit-call score of the fitted dose curve at least 0.9, where 1 is the maximum;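 further: LDH release into supernatant measured by resorufin fluorescence marking membrane damage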)
Procedure, shortened: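 Human fetal primary neural progenitor spheres (0.3 mm) plated on poly-D-lysine/laminin in N2 differentiation medium, exposed from day 0 at 37C. LDH-dependent resazurin-to-resorufin fluorescence in supernatant at 72 h; 7 concentrations, DMSO at most 0.1%.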

[9] = IUF_NPC2-5_cytotoxicity_120hr: Cytotoxicity Assessment at 120 hours in the Leibniz Research Institute for Environmental Medicine (IUF) Neural Progenitor Cell Migration and Differentiation Assay (NPC2-5) (AID 2284307; active means hit-call score of the fitted dose curve at least 0.9, where 1 is the maximum)
Procedure, shortened: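 Fluorescence (RFU) from LDH-driven resazurin reduction in medium supernatants measured loss of membrane integrity after 120 h of compound exposure of differentiating primary human neural progenitor spheres on an extracellular matrix.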

[10] = IUF_NPC2-5_cell_number_120hr: Cell Number Assessment at 120 hours in the Leibniz Research Institute for Environmental Medicine (IUF) Neural Progenitor Cell Migration and Differentiation Assay (NPC2-5) (AID 2284308);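 further: count of Hoechst-stained nuclei in migration zone around plated human neural progenitor spheres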
Procedure, shortened: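 Cell number is taken as all Hoechst-positive nuclei detected in the area into which cells migrate out of the sphere, scored at 120 h and referenced to DMSO solvent control, which was kept at no more than 0.1%.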

[11] = IUF_NPC2-5_viability_120hr: Viability Assessment at 120 hours in the Leibniz Research Institute for Environmental Medicine (IUF) Neural Progenitor Cell Migration and Differentiation Assay (NPC2-5) (AID 2284312)
Procedure, shortened: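 Human fetal neural progenitor spheres (0.3 mm) plated on poly-D-lysine/laminin in N2 differentiation medium, exposed 120 h with half-medium refresh at day 3. Viability by alamar blue resazurin fluorescence; 7 concentrations, DMSO max 0.1%.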

[12] = IUF_NPC5_oligodendrocyte_differentiation_120hr: Leibniz Research Institute for Environmental Medicine (IUF) 120-hour Oligodendrocyte Differentiation Assay (NPC5) (AID 2284304; active means hit-call score of the fitted dose curve at least 0.9, where 1 is the maximum;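 further: primary human fetal neural progenitor spheres plated to migrate and differentiate; share of O4-positive cells among Hoechst nuclei found by CNN image analysis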)
Procedure, shortened: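 Human primary NPC neurospheres migrating and differentiating on laminin for 120 h under continuous compound exposure (serial dilution, solvent control). Endpoint: percent O4+ oligodendrocytes among Hoechst nuclei, detected by CNN image analysis, with DMSO as negative control.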

Measured: outcome

Nc1ncn([C@@H]2O[C@H](CO)[C@@H](O)[C@H]2O)c(=O)n1
not listed: [12]
inactive: all other assays above

CC1(C)S[C@@H]2[C@H](NC(=O)COc3ccccc3)C(=O)N2[C@H]1C(=O)O
not listed: [7]
inactive: all other assays above
